Legend:
Conditions in all cases: concentration: 1 μM, replicates: in singlicate; n = 1
MKNK1 = test system: MKNK1
MKNK2 = test system: MKNK2
MLCK = test system: T1, MLCK
T1 construct: gene MYLK3

MLK1 = test system: T2, MLK1
T2 construct: gene MAP3K9

MLK2 = test system: MLK2
MLK3 = test system: MLK3
MRCKA = test system: MRCKA
MRCKB = test system: T3, MRCKB
T3 construct: gene CDC42BPB

MST1R = test system: MST1R
MST1 = test system: T4, MST1
T4 construct: gene STK4
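Note: KINOMEscan kinase panel screen.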

O=C(Nc1ccc2c(c1)OCO2)NC1CCN(c2ccnc(Nc3ccc(F)cc3)n2)C1 (stereo not drawn) [GSK1379724]
%Inh (MKNK1): 0% | %Inh (MKNK2): 3% | %Inh (MLCK): 0% | %Inh (MLK1): 0% | %Inh (MLK2): 0% | %Inh (MLK3): 2% | %Inh (MRCKA): 2% | %Inh (MRCKB): 16% | %Inh (MST1R): 35% | %Inh (MST1): 0%

O=C(Nc1ccccc1)Nc1cccc(Oc2ccc3nccn3n2)c1
%Inh (MKNK1): 10% | %Inh (MKNK2): 0% | %Inh (MLCK): 7% | %Inh (MLK1): 0% | %Inh (MLK2): 9% | %Inh (MLK3): 0% | %Inh (MRCKA): 1% | %Inh (MRCKB): 4% | %Inh (MST1R): 0% | %Inh (MST1): 0%

COc1ccccc1-c1ccc2c(NC(=O)C3CC3)n[nH]c2n1 [SB-711239]
%Inh (MKNK1): 0% | %Inh (MKNK2): 0% | %Inh (MLCK): 14% | %Inh (MLK1): 8% | %Inh (MLK2): 8% | %Inh (MLK3): 8% | %Inh (MRCKA): 0% | %Inh (MRCKB): 0% | %Inh (MST1R): 16% | %Inh (MST1): 0%

Cc1ccc(-c2cc(-c3c[nH]nc3-c3ccccn3)ccn2)cc1 [GW684088]
%Inh (MKNK1): 0% | %Inh (MKNK2): 1% | %Inh (MLCK): 0% | %Inh (MLK1): 0% | %Inh (MLK2): 0% | %Inh (MLK3): 15% | %Inh (MRCKA): 2% | %Inh (MRCKB): 0% | %Inh (MST1R): 13% | %Inh (MST1): 0%

Cc1ccccc1-n1cnc2c(N)ncnc21 [SKF-97510]
%Inh (MKNK1): 0% | %Inh (MKNK2): 0% | %Inh (MLCK): 0% | %Inh (MLK1): 0% | %Inh (MLK2): 0% | %Inh (MLK3): 1% | %Inh (MRCKA): 0% | %Inh (MRCKB): 0% | %Inh (MST1R): 0% | %Inh (MST1): 0%

O=S(=O)(c1ccc(-c2ccnc3[nH]ccc23)cc1)N1CCCC1 [GSK846226]
%Inh (MKNK1): 14% | %Inh (MKNK2): 46% | %Inh (MLCK): 4% | %Inh (MLK1): 0% | %Inh (MLK2): 0% | %Inh (MLK3): 0% | %Inh (MRCKA): 0% | %Inh (MRCKB): 0% | %Inh (MST1R): 16% | %Inh (MST1): 0%

Cc1ccc(C(=O)Nc2ccc(Nc3ccnc4cc(-c5ccccn5)ccc34)cc2O)cc1.Cl [GW440146]
%Inh (MKNK1): 0% | %Inh (MKNK2): 0% | %Inh (MLCK): 0% | %Inh (MLK1): 0% | %Inh (MLK2): 0% | %Inh (MLK3): 0% | %Inh (MRCKA): 18% | %Inh (MRCKB): 0% | %Inh (MST1R): 52% | %Inh (MST1): 10%

Cc1cc(-c2ccc3c(c2)CC[C@@H](N[C@@H](C)c2ccccc2)C3)cnc1N.Cl [GW412617]
%Inh (MKNK1): 13% | %Inh (MKNK2): 3% | %Inh (MLCK): 0% | %Inh (MLK1): 0% | %Inh (MLK2): 15% | %Inh (MLK3): 32% | %Inh (MRCKA): 0% | %Inh (MRCKB): 4% | %Inh (MST1R): 38% | %Inh (MST1): 1%

C[C@@H]1CCCCN1c1cc(-c2ccc3c(N)n[nH]c3c2)nc(N)n1 [GSK2258759]
%Inh (MKNK1): 0% | %Inh (MKNK2): 5% | %Inh (MLCK): 0% | %Inh (MLK1): 0% | %Inh (MLK2): 0% | %Inh (MLK3): 0% | %Inh (MRCKA): 6% | %Inh (MRCKB): 0% | %Inh (MST1R): 28% | %Inh (MST1): 0%

Cc1cccc(-c2nc(C)cc(Nc3ccncc3)n2)n1 [GSK257997]
%Inh (MKNK1): 0% | %Inh (MKNK2): 0% | %Inh (MLCK): 0% | %Inh (MLK1): 0% | %Inh (MLK2): 0% | %Inh (MLK3): 39% | %Inh (MRCKA): 34% | %Inh (MRCKB): 81% | %Inh (MST1R): 35% | %Inh (MST1): 8%

CN(C)CCN(C)C(=O)c1cc(-c2ccncc2)c(-c2ccc(Cl)c(O)c2)o1.Cl.Cl [SB-710397]
%Inh (MKNK1): 2% | %Inh (MKNK2): 1% | %Inh (MLCK): 12% | %Inh (MLK1): 0% | %Inh (MLK2): 0% | %Inh (MLK3): 0% | %Inh (MRCKA): 17% | %Inh (MRCKB): 2% | %Inh (MST1R): 42% | %Inh (MST1): 0%

COc1cc2ncnc(Nc3ccc4nc(-c5ccccc5)[nH]c4c3)c2cc1OC.Cl [GW282450]
%Inh (MKNK1): 2% | %Inh (MKNK2): 2% | %Inh (MLCK): 0% | %Inh (MLK1): 0% | %Inh (MLK2): 0% | %Inh (MLK3): 33% | %Inh (MRCKA): 14% | %Inh (MRCKB): 14% | %Inh (MST1R): 26% | %Inh (MST1): 0%

COc1ccccc1CNC(=O)c1cc(C(=O)c2ccccc2C)c[nH]1 [GSK364507]
%Inh (MKNK1): 5% | %Inh (MKNK2): 2% | %Inh (MLCK): 9% | %Inh (MLK1): 0% | %Inh (MLK2): 0% | %Inh (MLK3): 0% | %Inh (MRCKA): 40% | %Inh (MRCKB): 0% | %Inh (MST1R): 36% | %Inh (MST1): 0%

COc1cc2ncn(-c3cc(OCC4CCCO4)c(C(N)=O)s3)c2cc1OC (stereo not drawn) [GSK204607]
%Inh (MKNK1): 0% | %Inh (MKNK2): 4% | %Inh (MLCK): 0% | %Inh (MLK1): 0% | %Inh (MLK2): 0% | %Inh (MLK3): 10% | %Inh (MRCKA): 8% | %Inh (MRCKB): 0% | %Inh (MST1R): 16% | %Inh (MST1): 0%

COC(=O)c1c(-c2ccccc2)c2cc(C(=O)O)ccc2c(=O)n1Cc1ccccc1
%Inh (MKNK1): 0% | %Inh (MKNK2): 0% | %Inh (MLCK): 0% | %Inh (MLK1): 41% | %Inh (MLK2): 14% | %Inh (MLK3): 0% | %Inh (MRCKA): 0% | %Inh (MRCKB): 0% | %Inh (MST1R): 19% | %Inh (MST1): 0%

NC(=O)c1nnc2ccccc2c1N
%Inh (MKNK1): 12% | %Inh (MKNK2): 0% | %Inh (MLCK): 0% | %Inh (MLK1): 84% | %Inh (MLK2): 0% | %Inh (MLK3): 0% | %Inh (MRCKA): 0% | %Inh (MRCKB): 0% | %Inh (MST1R): 10% | %Inh (MST1): 4%

COc1cccc(-c2cc(-c3c[nH]nc3-c3ccccn3)ccn2)c1 [GW680338]
%Inh (MKNK1): 6% | %Inh (MKNK2): 0% | %Inh (MLCK): 8% | %Inh (MLK1): 0% | %Inh (MLK2): 43% | %Inh (MLK3): 9% | %Inh (MRCKA): 16% | %Inh (MRCKB): 0% | %Inh (MST1R): 35% | %Inh (MST1): 4%

Cc1cccc(-c2cc(Nc3ccncc3)c3ccccc3n2)n1 [GSK223675]
%Inh (MKNK1): 11% | %Inh (MKNK2): 4% | %Inh (MLCK): 0% | %Inh (MLK1): 0% | %Inh (MLK2): 0% | %Inh (MLK3): 0% | %Inh (MRCKA): 0% | %Inh (MRCKB): 0% | %Inh (MST1R): 33% | %Inh (MST1): 0%
